“And” between values parts separate entries of the source, which are not always exact repeats. Identical values can stand only once. Records with an inconclusive call do not appear. Values without a mark were called inactive. The source made the active and inactive calls. Calls follow the shape of the dose curve; as a rule, active = well fitted cell-killing curve with a large enough effect; inconclusive = small, poorly fitted or top-dose-only effect, or effect the other way; inactive = flat fitted curve, though single readings scatter.
tested on: Tov-21-G; assay: Primary qHTS to identify gynecologic anti-cancer compounds using libraries of approved drugs and bioactive compounds (AID 1345084); conditions: Gynecologic cancer cell panel viability, ATPlite luminescence, 48 h; series mostly up to 57.5 µM; activity change, negative = cytotoxicity: at the top concentration; also: nearly all actives have a fitted effect of over 55% in size
Outline: (§1)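 Five-point cytotoxicity, 48 h drug exposure at 37 C, 5% CO2, on cells seeded 16 h beforehand. ATP content read by ATPlite luminescence.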
% is scaled to controls: 0 for no effect and ±100 for the full control effect; potency is read from the fitted curve at half-maximal effect.

| Structure (SMILES) | activity change, negative = cytotoxicity | Potency |
| --- | --- | --- |
| CN1Cc2c(N)cccc2C(c2ccccc2)C1 (stereo unspecified) | -4.79% | – |
| NS(=O)(=O)OC[C@@H]1C[C@@H](n2ccc3c(N[C@H]4CCc5ccccc54)ncnc32)C[C@@H]1O | – | 501 nM (active) and 398 nM (active) |
| OC[C@H]1O[C@@H](OCCc2ccc(O)cc2)[C@H](O)[C@@H](O)[C@@H]1O | -0.333% | – |
| CCC(=O)NS(=O)(=O)c1ccc(-c2c(-c3ccccc3)noc2C)cc1 | -1.07% | – |
| CC1(C)O[C@]23C[C@H]1C[C@H](OC(=O)c1ccoc1)[C@]2(C)[C@@H](OC(=O)c1ccoc1)CCC3(C)O (stereo partly specified) | -11.4% [at 25.3 µM] | – |
| CCCn1cnc2c(NCc3ccccc3)nc(N[C@H](CC)CO)nc21 | -8.96% | – |
| C=C[C@@]1(C)CC(=O)C2[C@](C)(O1)[C@@H](OC(C)=O)[C@@H](O)[C@H]1C(C)(C)CCC[C@]21C (stereo partly specified) | 0.473% [at 11.6 µM] | – |
| CC[C@H]1OC(=O)C[C@@H](O)[C@H](C)[C@@H](O[C@@H]2O[C@H](C)[C@@H](O)[C@H](N(C)C)[C@H]2O)[C@@H](CCN2C[C@H](C)C[C@H](C)C2)C[C@@H](C)C(=O)/C=C/C(C)=C/[C@@H]1CO[C@@H]1O[C@H](C)[C@@H](O)[C@@H](OC)[C@H]1OC | -0.32% | – |
| O=C1NC(=Nc2ccccc2F)S/C1=C\c1ccc(C(=O)O)cc1 | 1.85% | – |
| COc1cc(C(O)C(CO)Oc2ccc(CCCO[C@@H]3O[C@@H](C)[C@H](O)[C@@H](O)[C@H]3O)cc2OC)ccc1O (stereo partly specified) | 10.9% [at 25.3 µM] | – |
| CC12CCC3c4ccc(O)cc4CCC3C1CCC2OC1OC(C(=O)O)C(O)C(O)C1O (stereo unspecified) | -0.656% | – |
| CC1CCC2(C(=O)OC3OC(COC4OC(CO)C(O)C(O)C4O)C(O)C(O)C3O)CCC3(C)C(=CCC4C5(C)CCC(O)C(C)(C(=O)O)C5CCC43C)C2C1(C)O (stereo unspecified) | 6.67% [at 11.6 µM] | – |
| Cc1cc(N2CCCCC2)nc2ccccc12 | 10.1% | – |
| FC(F)(F)c1cc(C(F)(F)F)c2ccc3nc(-c4nnco4)cn3c2n1 | 9.18% | – |
| Oc1ccc([C@H]2COc3cc(O)ccc3C2)cc1 | 0.295% | – |
| C[C@]12C=CC(=O)C=C1CC[C@@H]1[C@@H]2[C@@H](O)C[C@@]2(C)[C@H]1CC[C@]2(O)C(=O)COC(=O)CCC(=O)O | -2.55% | – |
| CC(=O)NCCCCn1c2c(c3ccccc31)C(=O)NCC2 | 2.05% | – |

| Structure (SMILES) | activity change, negative = cytotoxicity | Potency |
| --- | --- | --- |
| CC(C)CC(=O)n1cc(C(N)=O)c(=O)cc1C(O)c1ccccc1 (stereo unspecified) | 8.75% [at 38.5 µM] | – |
| COc1ccc(C2=CC(=O)OC2Cc2ccc(O)cc2)c(O)c1 (stereo unspecified) | -4.18% [at 38.5 µM] | – |
| CCC[C@@H]1C[C@@H](C(=O)N[C@@H]([C@H]2O[C@H](SC)[C@H](OP(=O)(O)O)[C@@H](O)[C@H]2O)[C@H](C)Cl)N(C)C1 | 5.97% [at 25.3 µM] | – |
| O=C1N(CC2CCCCN2)CCN1c1ccccc1 (stereo unspecified) | 1.37% | – |
| COc1ccc(C[C@H](N)C(=O)N[C@H]2[C@@H](O)[C@H](n3cnc4c(N(C)C)ncnc43)O[C@@H]2CO)cc1 | – | 3.98 µM (active) |
| Nc1c(Br)cc(Br)cc1CNC1CCC(O)CC1 (stereo unspecified) | -0.304% | – |
| CCC(=O)O[C@]1(C(=O)CCl)[C@@H](C)C[C@H]2[C@@H]3C[C@H](F)C4=CC(=O)C=C[C@]4(C)[C@@]3(F)[C@@H](O)C[C@@]21C | 6.16% | – |
| COc1ccc(C(OC2OC(CO)C(O)C(O)C2O)C(C)O)cc1 (stereo unspecified) | 1.03% [at 38.5 µM] | – |
| CC1=C(C)C(=O)OC(C(C)C2C(O)CC3C4C5OC5C5(O)CC(OC6OC(CO)C(O)C(O)C6O)CC(O)C5(C)C4CCC32C)C1 (stereo unspecified) | -0.907% [at 25.3 µM] | – |
| C[C@@H]1C[C@H]2[C@@H]3CCC4=CC(=O)C=C[C@]4(C)[C@@]3(F)[C@@H](O)C[C@]2(C)[C@@]1(O)C(=O)COP(=O)(O)O | 11.5% | – |
| CC1CCC23COC(=O)C2=CC(O)CC3C1(C)CCC1=CC(=O)OC1O (stereo unspecified) | 1.73% [at 38.5 µM] | – |
| COc1cc(N2CCC(N(C)C)CC2)ccc1Nc1ncc(Cl)c(Nc2ccccc2P(C)(C)=O)n1 | – | 7.08 µM (active) |
| CC1=C2[C@@H]([C@H](C)CC[C@H]2/C=C(\C)C(=O)O)[C@H](O)C1 | -3.35% | – |
| CC(C)[C@H]1CCC(CO)=C[C@@H]1/C=C(\CO)C(=O)O | -3.73% | – |
| CC(=O)OC(C)OC(=O)C(C)c1ccc(-c2ccccc2)c(F)c1 (stereo unspecified) | -2.3% | – |
| CC1(C)CCCC2(C)C(CO)C3CCC2C31 (stereo unspecified) | 0.117% | – |

tested on: Tov112D; assay: as above; conditions: Gynecologic cancer cell panel viability, ATPlite luminescence, 48 h; series mostly up to 57.5 µM; activity change, negative = cytotoxicity: at the top concentration
Outline: as §1

| Structure (SMILES) | activity change, negative = cytotoxicity | Potency |
| --- | --- | --- |
| CN1Cc2c(N)cccc2C(c2ccccc2)C1 (stereo unspecified) | 4.02% | – |
| COc1cc2c(Nc3ccc(Cl)c(Cl)c3F)ncnc2cc1OCC1C[C@@H]2CN(C)C[C@@H]2C1 (stereo partly specified) | – | 17.8 µM (active) |
| OC[C@H]1O[C@@H](OCCc2ccc(O)cc2)[C@H](O)[C@@H](O)[C@@H]1O | 1.49% | – |

— PubChem BioAssay (NCATS)
